The record followed here is PubChem BioAssay AID588342 (National Center for Advancing Translational Sciences (NCATS), 2011).

Among all 360,000 compounds or so, about 25,000 (6.9%) were called active. Another 9% or so got no clear call; they are omitted. The call rests on the fitted dose curve; in most records, active means well fitted inhibition curve with a large enough effect; inconclusive means small, poorly fitted or top-dose-only effect; inactive means flat fitted curve, though single readings scatter. What follows is part of a selection rich in actives, with near analogues and random picks from the rest. Entries that show only a call come without a potency.
Potency means the concentration at half of the fitted maximal effect.

Sequence of Luciferin 4-monooxygenase (Photinus pyralis) (P08659 whole entry, looked up): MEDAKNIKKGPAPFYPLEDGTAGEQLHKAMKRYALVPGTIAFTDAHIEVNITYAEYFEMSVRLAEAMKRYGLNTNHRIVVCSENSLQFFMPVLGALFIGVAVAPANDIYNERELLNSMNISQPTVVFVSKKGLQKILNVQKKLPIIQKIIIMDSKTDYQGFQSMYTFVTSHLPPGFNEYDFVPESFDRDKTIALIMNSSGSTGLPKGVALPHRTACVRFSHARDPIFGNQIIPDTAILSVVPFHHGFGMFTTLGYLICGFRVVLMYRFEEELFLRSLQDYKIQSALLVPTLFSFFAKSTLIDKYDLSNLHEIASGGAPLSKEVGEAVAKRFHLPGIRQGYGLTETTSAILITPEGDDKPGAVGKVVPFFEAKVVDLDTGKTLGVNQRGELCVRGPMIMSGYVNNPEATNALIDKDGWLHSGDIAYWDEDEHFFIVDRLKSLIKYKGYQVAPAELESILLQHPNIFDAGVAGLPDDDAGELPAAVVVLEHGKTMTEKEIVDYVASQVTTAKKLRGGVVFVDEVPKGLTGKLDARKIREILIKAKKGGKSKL

In this assay the target is Luciferin 4-monooxygenase (Photinus pyralis) (UniProt P08659). Nature of the assay: qHTS profiling assay for firefly luciferase inhibitor/activator using purifed enzyme and Km concentrations of substrates (counterscreen for miR-21 project). Further: nearly all actives have a fitted effect of over 55% in size. The following applies: purified FLuc, luminescence inhibition; series mostly up to 57.5 µM. In a few lines:
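Purified P. pyralis luciferase (10nM final) with 10uM D-luciferin and 10uM ATP (Km levels) in 50mM Tris acetate pH 7.5, 10mM Mg acetate, 0.01% Tween-20, 0.05% BSA; qHTS 6-point titration, ~60 µM downward; luminescence read.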
Background: qHTS replaces the single test concentration by a dilution series.
For the molecule `COc1ccc(NS(=O)(=O)c2ccc(NC(=S)NC(=O)/C=C/c3ccc(C)cc3)cc2)nn1`, the Potency entry was “inactive”. Under `COc1ccc(/C=N/NC(=O)c2ccc3c(c2)OCCO3)c(OC)c1` stands 9.53 µM (active). Turning to `COc1ccc(NC(=O)CCCN2C(=O)C(c3ccccc3)Oc3cccnc32)cc1` (stereo not given), the Potency entry is “inactive”.

`CCc1ccc(S(=O)(=O)c2nnn3c2nc(N2CCN(CC)CC2)c2sccc23)cc1`: the Potency result was “inactive”. Regarding `Cc1cc(C)c([N+](=O)[O-])cc1-c1ccc(/C=N/NC(=O)c2nonc2N)o1`, the Potency result is “inactive”. To `CCOc1ccc(CNC(=O)C2CCN(c3nnc(-n4cccc4CNc4ccc(C)cc4)s3)CC2)cc1OC` belongs “inactive”; to `Cc1ccc(NC(=O)c2cc3cc(C)ccc3n2C)cc1`, “inactive”.

As to `COc1ccc(F)cc1C(=O)COC(=O)c1n[nH]c(=O)c2ccccc12`, the Potency result is “inactive”. On to `COc1ccc(N2CCN(S(=O)(=O)CCNC(=O)C(c3ccccc3)c3ccccc3)CC2)cc1`, for which the Potency entry was “inactive”. For the molecule `COc1ccc(C2/C(=C(/O)c3ccccc3)C(=O)C(=O)N2C)c(OC)c1` (stereo not given), the Potency result was “inactive”. To `CN(C)c1ccc(/C=C/C(=O)c2ccc(O)cc2)cc1[N+](=O)[O-]` belongs 12 µM (active); to `CN(Cc1cccnc1)C(=O)c1cc(COc2ccc3ncccc3c2)on1`, “inactive”.

`COc1ccccc1-c1sc2ccccc2c1-c1ccc(Br)nc1`: the Potency result is “inactive”. As for `CC(C)CN(C(=O)CSc1nncn1C)C1CCS(=O)(=O)C1` (stereo not given), the Potency entry was “inactive”.

In the case of `CCOC(=O)C1CCCN(CC(=O)Nc2cc(C)c3c(=O)oc4ccccc4c3n2)C1` (stereo not given), the Potency result was “inactive”.

For the molecule `CCNC(=O)CC1C(=O)N(c2ccc(F)cc2)C(=O)N1Cc1ccc(C)cc1` (stereo not given), the Potency entry was “inactive”.

For the molecule `CNC(=O)CN1C(=O)c2cccnc2Sc2ccccc21`, the Potency result is “inactive”.

For the molecule `CCC(=O)Nc1ccccc1-c1nc2ccccc2n(CC(=O)Nc2ccc(C)c(C)c2)c1=O`, the Potency entry is “inactive”. To `O=C(CSc1nnc(COc2ccc(Cl)cc2)n1Cc1ccco1)N1CCNC1=O` belongs “inactive”; to `Cc1ccc(-n2c(SCC(=O)c3ccccc3)nc3c([nH]c4ccccc43)c2=O)cc1`, “inactive”; to `O=C(NCc1ccccn1)c1cc(-c2ccccc2Cl)on1`, 10.7 µM (active). Take `O=C1CCNCCN1[C@H](CO)Cc1ccccc1`: the Potency result is “inactive”. Under `O=C(Nc1ccncc1)c1ccc([N+](=O)[O-])cc1Cl` stands “inactive”; under `Cc1ccccc1N1CCN(Cc2nc(Cc3ccccc3F)no2)CC1`, “inactive”. To `Cn1c(=O)c2c(SCC(=O)N3CCc4ccccc43)nc(-c3ccc(Cl)cc3)nc2n(C)c1=O` belongs “inactive”; to `O=C(NCCS(=O)(=O)N1CCN(c2ccc(F)cc2)CC1)c1ccc2c(c1)OCO2`, “inactive”; to `COc1cc(C(CC(=O)NCCC(C)C)N2Cc3ccccc3C2=O)cc(OC)c1OC` (stereo not given), “inactive”. Consider `Cc1ccc2occ(/C=N/NC(=O)c3ccccc3C)c(=O)c2c1`, for which the Potency result is “inactive”.

Consider `COc1ccc2[nH]cc(/C=C(/C#N)S(=O)(=O)c3ccccc3)c2c1`, for which the Potency entry was “inactive”. Under `CCOCCn1ccc2c(OCC(=O)NCc3ccc(C)cc3)cccc2c1=O` stands “inactive”. To `Cn1c(=O)c2c(nc(NCCc3ccccc3)n2Cc2ccccc2Br)n(C)c1=O` belongs “inactive”.

Regarding `O=C(Cc1cccs1)N1CCCC(c2nc(-c3ccc(S(=O)(=O)N4CCCC4)cc3)no2)C1` (stereo not given), the Potency entry was “inactive”. To `Cc1cccc(-n2ncc3c(N4CCc5ccccc54)ncnc32)c1` belongs 0.536 µM (active); to `COc1ccc(C(=O)Nc2c(Cl)cc(Cl)cc2C(=O)N2CCC(C)CC2)cc1`, “inactive”. To `CCn1c(CNC(=O)c2ccco2)nnc1SCC(=O)Nc1cccc(F)c1` belongs “inactive”; to `CN(C)C(=O)COC(=O)c1cccc(S(=O)(=O)N2CC3(C)CC2CC(C)(C)C3)c1` (stereo not given), “inactive”. To `CCc1cc2c(cc3c(=O)n(CC(=O)NCCc4ccc(OC)c(OC)c4)ncn32)s1` belongs “inactive”. As to `CCN(CC)C(=O)CSC1c2ccccc2C(=O)N1c1ccccc1` (stereo not given), the Potency entry was “inactive”. To `COc1ccc(Nc2nc(-c3cccnc3)nc3ccccc23)cn1` belongs “inactive”.

For `O=C(Oc1cccc(NC2=NS(=O)(=O)c3ccccc32)c1)c1ccncc1`, the Potency is 26.9 µM (active).

As for `COc1ccc(S(=O)(=O)N(CC(=O)N/N=C/c2ccc(C(=O)O)cc2)Cc2ccccc2)cc1OC`, the Potency entry is “inactive”. Under `CCCCN(C)S(=O)(=O)c1ccc(C(=O)Nc2sc3c(c2C(N)=O)CC(C)(C)NC3(C)C)cc1` stands “inactive”; under `Cc1cc(C)nc(SCc2ccccc2C#N)n1`, “inactive”; under `Oc1ccccc1-c1nc(/C=C/c2ccc(F)cc2)no1`, 0.757 µM (active).

Consider `CCc1ccc(NC(=O)CN2C(=O)C(c3ccccc3)=NC23CCCCCC3)cc1`, for which the Potency entry is “inactive”. Under `CC(C)OCCCNc1ncnc2c1[nH]c1ccc(F)cc12` stands 15.1 µM (active); under `O=C(NC1CC(=O)N(c2ccccc2)C1)c1ccco1` (stereo not given), “inactive”. On to `Cc1ccc(NC(=O)Nc2cccnc2)cc1`, for which the Potency is 10.7 µM (active). To `O=C(Nc1ccon1)c1sc2ccccc2c1Cl` belongs 7.57 µM (active); to `O=C(CNCCC1=CCCCC1)Nc1ccccc1N1CCCCCC1`, “inactive”. Under `CC(C)c1ccc(Cn2c(COc3ccccc3)nc3ccccc32)cc1` stands 19 µM (active); under `Cc1c(C)n2c(SCC(=O)N3CCCC3)nnc2[nH]c1=O`, “inactive”. Turning to `COc1cc(/C=N/NC(=O)Cc2ccccc2)cc(OC)c1OC`, the Potency result is “inactive”. To `COc1ccccc1-c1nnc(NC(=O)c2cccc(N3C(=O)CCC3=O)c2)o1` belongs 19 µM (active); to `O=C1C=C(c2cccc(Br)c2)C[C@@H](c2ccc(F)cc2)C1`, “inactive”. To `Cc1ccc(C)n1-c1nnc(N2CCC(C(=O)NCc3ccccc3Cl)CC2)s1` belongs “inactive”; to `CC(=O)Nc1cccc(-c2nc3ccccc3s2)c1C`, 6.01 µM (active); to `Cc1nc(C(=O)Nc2ccc(Cl)cc2)sc1C1(C)CC(c2ccccc2)=NO1` (stereo not given), “inactive”.

Consider `CCOc1cccc2sc(N3CCN(C(=O)C4CC4)CC3)nc12`, for which the Potency result is “inactive”. To `Cc1cccc(-n2ncc(Cl)c(Cl)c2=O)c1` belongs “inactive”. Under `CCOc1ccc(N/C=C/C(=O)c2cc(OC)c(OC)c(OC)c2)cc1` stands 13.5 µM (active); under `CCOCCCNC(=O)c1c(NC(=O)Cc2coc3c(C)c(C)ccc23)sc2c1CCC2`, “inactive”; under `CCOC(=O)c1sc(NC(=O)C2CSC3(C)CCC(=O)N23)nc1C` (stereo not given), “inactive”. Regarding `Cc1cc(C(=O)OCC(=O)Nc2nccs2)c2ccccc2n1`, the Potency entry is “inactive”. To `Cn1cc(S(=O)(=O)Nc2ccc(Cl)cc2Cl)c(=O)n(C)c1=O` belongs “inactive”.
